From PubChem
DT40 TDP1 no CPT: qHTS for Inhibitors of human tyrosyl-DNA phosphodiesterase 1 (TDP1): qHTS in cells in absence of CPT; DT40 Tdp1-/- hTDP1 cells, no CPT, ATP luminescence, 48 h; Potency, µM (doses to about 46.2 µM), inactives show top-dose activity change, negative = growth inhibition, hits mostly inhibitors; 420,000 compounds, 15% hits; AID 686978, 2013; also: potency is read from the fitted curve at half-maximal effect; % is scaled to controls: 0 for no effect and ±100 for the full control effect; nearly all actives have a fitted effect of over 55% in size
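Chicken DT40 Tdp1-/- cells stably complemented with human TDP1 were seeded at 400 cells/well with DMSO in place of 20 nM camptothecin. After compound pinning, cells grew at least 48 hr at 37 °C; viability read by CellTiter-Glo luminescence.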
D3 antag: D3 dopamine receptor (human) antagonism; 360,000 compounds, 2.5% hits; D3R cells, DiscoveRx beta-arrestin luminescence, antagonist mode; stronger effect = lower value; max response, negative = inhibition, %; in the data active = max response below about -50%; inconclusive = no clear call, values can overlap the other calls; also: % is scaled to controls: 0 for no effect and ±100 for the full control effect
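Cells expressing the human receptor were seeded at 1500 cells/well, incubated overnight at 37 degrees C in 5% CO2, then exposed to library compounds with dopamine controls for 90 minutes at 37 degrees C before luminescent detection.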
TDP1 cell CPT: growth inhibition of DT40 Tdp1-/-;hTDP1 cells with camptothecin (screen for TDP1 inhibitors) | chicken DT40 Tdp1-/-;hTDP1 cells + 20 nM CPT, ATP luminescence, 48 h | Potency, µM (top dose mostly 46.2 µM), without a hit: at the top dose activity change, negative = growth inhibition, usual class: inhibitors | 420,000 compounds, 12% hits | AID 686979; also: potency is read from the fitted curve at half-maximal effect; % is scaled to controls: 0 for no effect and ±100 for the full control effect; nearly all actives have a fitted effect of over 55% in size
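Cell growth measured by CellTiter-Glo luminescence after a minimum 48 h, 37 C compound exposure with 20 nM CPT in Tdp1-knockout DT40 cells stably expressing hTDP1, seeded 400/well; qHTS titration format.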
IL1B secr inh: inflammasome signaling inhibition, IL-1 beta readout | THP-1 LPS/ATP IL-1B secretion, AlphaLISA, 16 h; stronger effect = lower value | activity change, % at 57.5 µM | 360,000 compounds, 4.7% hits; in the data active = activity change below about -50%; inconclusive = mostly about -30% to -49%; also: % is scaled to controls: 0 for no effect and ±100 for the full control effect
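Secreted IL-1B measured by AlphaLISA bead assay after 16 h compound exposure of THP-1 cells; compounds (final up to 57.5 uM) added 1 h before LPS (250 ng/mL) and ATP (1.25 mM) stimulation; lower signal means less secretion.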
D3 ag: D3 dopamine receptor (human) agonism; P35462; D3R DiscoveRx beta-arrestin cells, luminescence, 90 min; max activation, %; 410,000 compounds, 0.58% hits; in the data active = max activation above about 30%; also: 0% is about no effect
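Cells at 1500/well, incubated overnight, then treated with pinned compounds (dopamine as control) for 90 min at 37 degrees C. DiscoveRx reagent added for 30 - 60 minutes at room temperature; luminescence read.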
ClpP mod: qHTS Assay for Activators of ClpP. ATP-dependent Clp protease proteolytic subunit (Bacillus subtilis (strain 168)), P80244. purified B. subtilis ClpP, FRET peptide cleavage, 20 min. Potency, µM (top dose mostly 57.5 µM), inactives show at the highest dose activity change, negative = active. 340,000 compounds, 1.9% hits. AID 651965, 2013; active = well fitted falling curve with a large enough effect; inconclusive = small, poorly fitted or top-dose-only effect; inactive = no such curve, though single readings can be large or run the other way; also: potency is read from the fitted curve at half-maximal effect; the source files actives as falling curves though it sought activators and does not explain the sign; nearly all actives have a fitted effect of over 65% in size
Target sequence (P80244 whole entry, looked up): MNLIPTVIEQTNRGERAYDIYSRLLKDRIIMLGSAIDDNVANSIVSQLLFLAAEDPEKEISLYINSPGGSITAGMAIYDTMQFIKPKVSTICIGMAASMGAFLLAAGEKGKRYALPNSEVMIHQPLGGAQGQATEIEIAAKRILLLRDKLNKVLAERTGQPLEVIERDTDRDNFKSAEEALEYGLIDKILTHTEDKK
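Purified B. subtilis ClpP, 10 microg/mL final in Tris/HCl pH8 with KCl, BSA, glycerol and Tween-20, cleaved an Abz/nitrotyrosine-quenched decapeptide. Fluorescence (ex 320, em 430) was read at 0 and 20 min at room temperature. Delta was normalized to 5.8 microM ADEP and DMSO/no-enzyme controls.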
* hit, by the source's call. Sampled rows, rich in hits. Any-hit rate of the full collection: about 21%. Unless noted, calls follow the shape of the dose curve; as a rule, active = well fitted inhibition curve with a large enough effect; inconclusive = small, poorly fitted or top-dose-only effect; inactive = flat fitted curve, though single readings scatter.

For COc1ccc(-c2nc(N)ncc2-c2ccc(OC)c(OC)c2)c(O)c1 the results were DT40 TDP1 no CPT inconclusive, D3 antag 18, TDP1 cell CPT inconclusive, IL1B secr inh -53*, D3 ag 13 and ClpP mod -3%.
CC(OC(=O)C1CC1C)C(=O)Nc1ncc(Cl)cc1Cl (configuration not stated) was read as DT40 TDP1 no CPT 2%, D3 antag 0, TDP1 cell CPT 11%, IL1B secr inh 4 and D3 ag 12.
`O=C(c1c(F)c(F)c(F)c(F)c1F)N1CCN(Cc2ccc3c(c2)OCO3)CC1` gave DT40 TDP1 no CPT -23%, D3 antag -12, TDP1 cell CPT -46%, IL1B secr inh inconclusive, D3 ag -7 and ClpP mod 4%.
`COc1cc2c(cc1OC)-c1cc3nc4ccccc4nc3n1C(C)(C)C2` gave DT40 TDP1 no CPT 8.4µM* and TDP1 cell CPT 12µM*.
`NC(=O)c1c(NC(=O)c2c(F)cccc2F)sc2c1CCN(Cc1ccccc1)C2` gave DT40 TDP1 no CPT 16µM*, D3 antag 5, TDP1 cell CPT inconclusive, IL1B secr inh -8, D3 ag -2 and ClpP mod 0%.
`CC(C)c1ccc(N2CC(C)(C)C2=O)cc1` gave DT40 TDP1 no CPT -14%, D3 antag 2, TDP1 cell CPT 19%, IL1B secr inh 1 and D3 ag 10.
`CC(C)(C)N1C(=O)Cc2c1nc(N)c1c(N)nc(N3CCCCC3CO)c(C#N)c21` (configuration not stated) gave DT40 TDP1 no CPT 18µM*, D3 antag 16, TDP1 cell CPT 21µM*, IL1B secr inh -27, D3 ag 0 and ClpP mod -2%.
Cc1cccc(NC(=O)COC(=O)c2ccc3c(=O)n4c(nc3c2)CCC4)c1 was read as DT40 TDP1 no CPT -25%, D3 antag -2, TDP1 cell CPT -1%, IL1B secr inh -1, D3 ag 2 and ClpP mod -8%.
`O=C(c1ccc(N2CCCC2)c([N+](=O)[O-])c1)N1CCN(S(=O)(=O)c2ccccc2)CC1` gave DT40 TDP1 no CPT inconclusive, D3 antag 11, TDP1 cell CPT -5%, IL1B secr inh inconclusive, D3 ag -3 and ClpP mod -2%.
`COC(=O)c1ccc(/C=C/c2c(-c3ccc(OC)cc3)oc3ccc(N4CCOCC4)cc23)cc1` gave DT40 TDP1 no CPT 23µM*, D3 antag 55, TDP1 cell CPT inconclusive, IL1B secr inh -6, D3 ag -12 and ClpP mod 4%.
Cc1cc(C)c(OCCCCCn2ccnc2)c(C)c1 was read as DT40 TDP1 no CPT 15µM*, D3 antag 2, TDP1 cell CPT inconclusive, IL1B secr inh 28, D3 ag 0 and ClpP mod -2%.
CN1CCN(C2=C(Cl)C(=O)N(c3ccc(Cl)c(Cl)c3)C2=O)CC1 was read as DT40 TDP1 no CPT inconclusive, D3 antag inconclusive, TDP1 cell CPT 29µM*, IL1B secr inh inconclusive, D3 ag 1 and ClpP mod -1%.
`NC(=O)C1=C[C@H](c2ccc(C(F)(F)F)cc2)C[C@H](OCc2ccc(CO)cc2)O1` gave DT40 TDP1 no CPT inconclusive, D3 antag -2, TDP1 cell CPT -25%, IL1B secr inh -3, D3 ag -17 and ClpP mod 0%.
Cc1cccc(S(=O)(=O)N2CCN(Cc3ccc4c(c3)OCO4)CC2)c1 was read as DT40 TDP1 no CPT -22%, D3 antag -7, TDP1 cell CPT -4%, IL1B secr inh 2 and D3 ag 0.
